Measurements as given in PubChem BioAssay AID2012 (Sanford-Burnham Center for Chemical Genomics, 2009).
Out of some 290,000 compounds screened, about 2,700 (0.93%) were called active. The rule behind the calls is not given here. For the sample, actives were picked, then their nearest neighbours and some compounds at random.

Target: Eukaryotic translation initiation factor 4H (Homo sapiens) (UniProt Q15056)
Experiment: eIF4H binding inhibition – biochemical, uHTS, fluorescence polarization, translation initiation inhibitor project, primary screen (AID 2012);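 note: calls also rest on retests at 20 µM and on dose response follow-up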
Settings: eIF4H fluorescence polarization binding assay, stronger effect = higher value

Row | SMILES | inhibition (at 35 µM) | inhibition (confirmation average, at 20 µM) [%]
1 | COCCNC(=O)c1ccccc1NS(=O)(=O)c1ccc(C)c([N+](=O)[O-])c1 | 9.2% (inactive) | –
2 | O=C(O)Cn1c(Cc2ccccc2)nc2ccccc21 | -6.9% (inactive) | –
3 | CCC(=O)N1CCCc2ccccc21 | 100% (active) | –
4 | COC(=O)c1cc(CNC(=O)CC(C)c2ccccc2)ccc1OC (centres undefined) | -2% (inactive) | –
5 | Cc1ccc(S(=O)(=O)N(CC(=O)Nc2cccnc2)c2ccc(Br)cc2)cc1 | 2% (inactive) | –
6 | Cn1c(=O)c2ccccc2n(CC(=O)Nc2ccc3c(c2)OCCO3)c1=O | -5.6% (inactive) | –
7 | CCC(Oc1ccccc1C)C(=O)Nc1ccc(S(=O)(=O)Nc2cc(C)on2)cc1 (centres undefined) | -3.3% (inactive) | –
8 | Cc1ccc(S(=O)(=O)NC(=O)c2cccc(C)c2)cc1 | -5% (inactive) | –
9 | CC(C(=O)Nc1ccc(O)c(C(=O)O)c1)N1C(=O)/C(=C/c2cccs2)SC1=S (centres undefined) | -4.3% (inactive) | –
10 | COc1ccc(CCNC(=O)C(=O)NCC2OCCN2S(=O)(=O)c2cccs2)cc1OC (centres undefined) | -4.1% (inactive) | –
11 | Cc1c(CC(=O)NCCCCCC(=O)O)c(=O)oc2cc3occ(-c4ccccc4)c3cc12 | 6% (inactive) | –
12 | CCCc1ccc(OCCNC(=O)c2ccccc2Br)cc1 | 8.8% (inactive) | –
13 | O=C(CC1CCCCC1)NCc1ccco1 | -6.2% (inactive) | –
14 | Cn1c(N)cc(-c2ccc(F)cc2)c(C#N)c1=O | -11% (active) | 108
15 | Cc1cc(C)c2c(-c3ccc(F)cc3)c(C#N)c(=O)n(C)c2n1 | -1.8% (inactive) | –
16 | COc1ccc(CNC(=O)c2cc3c(=O)n4ccccc4nc3n(CC3CCCO3)c2=N)cc1 (centres undefined) | -5.4% (inactive) | –
17 | CN(C(=O)CCNC(=O)Cn1ccc2ccccc2c1=O)c1ccc(Br)cc1 | 1.5% (inactive) | –
18 | O=C(NCc1ccccn1)c1cc(-c2ccccc2Cl)on1 | -3.2% (inactive) | –
19 | Cc1cccc(OCC(=O)NCCCNC(=O)c2ccccn2)c1 | -28.2% (inactive) | –
20 | CC(C)c1ccc(OCC(O)CN2CCN(c3ccccn3)CC2)cc1 (centres undefined) | -9.3% (inactive) | –

Row | SMILES | inhibition (at 35 µM) | inhibition (confirmation average, at 20 µM) [%]
21 | Cc1ccc(NC(=O)/C(=C\c2ccccc2)NC(=O)c2ccco2)cc1 | 3.5% (inactive) | –
22 | Nc1c(C(=O)c2cccs2)sc2nsc(SCCN3CCCCC3)c12 | 47.9% (inactive) | –
23 | NC(=O)CN1CCCC1c1ccc2c(c1)OCCO2 (centres undefined) | 4.2% (inactive) | –
24 | C=CCn1c(SCc2csc(C)n2)nc2scc(-c3ccc(C)o3)c2c1=O | 4.9% (inactive) | –
25 | COc1cnc(-c2ccccn2)nc1Oc1ccc(C(C)(C)C)cc1 | 11.9% (inactive) | –
26 | O=C(NCCCc1ccccc1)C(=O)NCC1OCCN1S(=O)(=O)c1ccccc1 (centres undefined) | -4.1% (inactive) | –
27 | O=C(OCc1ccc(-c2ccccc2)cc1)c1cccc(O)c1 | -0.5% (inactive) | –
28 | FC(F)(F)C1CCCN(c2nsc3ccccc23)C1 (centres undefined) | -3.8% (inactive) | –
29 | O=C(Nc1nnc(S(=O)(=O)N2CCCCCC2)s1)c1cccc(Br)c1 | -8.4% (inactive) | –
30 | Cc1cc(C)c(C(N)=O)c(Cl)n1 | 19.4% (active) | 93.1
31 | COc1ccc(OC)c(-n2nnnc2SCC(=O)Nc2cc(C)ccc2OC)c1 | 0% (inactive) | –
32 | CCOC(=O)/C=c1\s/c(=C\c2ccccc2OC)c(=O)n1CC(=O)N1CCOCC1 | 5.6% (inactive) | –
33 | COc1ccc(C(C)=O)cc1CSc1nc2nc(C)cc(C)n2n1 | 1.9% (inactive) | –
34 | COc1ccc(CNS(=O)(=O)c2ccc(-c3cnc(C4CC4)o3)cc2)cc1 | -9.2% (inactive) | –
35 | O=C(NCc1cccnc1)c1ccccc1NC(=O)c1c(F)cccc1F | -10.7% (inactive) | –
36 | C/C(=C\c1ccco1)C1Nc2cccc3cccc(c23)N1 | 107% (active) | –
37 | CSc1ncc(C(=O)NCCCc2ccccc2)c(C)n1 | -7.3% (inactive) | –
38 | COc1ccc(Cl)cc1NC(=O)CCS(=O)(=O)c1cc2c(cc1C)NC(=O)CO2 | 3.9% (inactive) | –
39 | Cc1ccc(Nc2nc(C)cc(C)c2C(N)=O)cc1 | 5.6% (inactive) | –
40 | CN(C(=O)COC(=O)c1nc(Cl)ccc1Cl)C1CCS(=O)(=O)C1 (centres undefined) | 10.5% (inactive) | –

Row | SMILES | inhibition (at 35 µM) | inhibition (confirmation average, at 20 µM) [%]
41 | CCOC(=O)c1c(C)[nH]c2c1-c1ccccc1C(=O)C2=O | -11% (inactive) | –
42 | c1ccc(CCC2=NCCn3cccc32)cc1 | 61.9% (active) | –
43 | COc1ccc(OC)c(S(=O)(=O)n2c([N+](=O)[O-])cnc2C)c1 | -9.3% (inactive) | –
44 | CCOC(=O)N1CCN(C(=O)COc2ccc(Br)cc2)CC1 | 5.2% (inactive) | –
45 | CC(NC(=O)COc1ccc(-c2ccccc2)cc1)C1CCCO1 (centres undefined) | -6.9% (inactive) | –
46 | O=C(/C=C/c1ccc2c(c1)OCO2)NCc1cn2cc(Cl)ccc2n1 | -3.3% (active) | 76.4
47 | COc1ccc(NS(=O)(=O)c2ccc(F)cc2F)cn1 | 65.2% (active) | –
48 | COc1ccccc1-n1c(-c2cc(-c3ccco3)[nH]n2)n[nH]c1=S | 58% (active) | 74
49 | CC1CCCCN1CCCNc1ccc(C(CC(N)=O)NC(=O)c2ccccc2)cc1[N+](=O)[O-] (centres undefined) | -8.3% (inactive) | –
50 | COc1cc(/C=N/O)ccc1OCc1ccc([N+](=O)[O-])cc1 | 0.1% (inactive) | –
51 | O=C(Nc1ncc2c(n1)CC(c1ccco1)CC2=O)c1ccc(Cl)cc1 (centres undefined) | 83.6% (active) | –
52 | C=CCOc1cccc(C2C(C(=O)c3ccc(C)o3)=C(O)C(=O)N2CCCn2ccnc2)c1 (centres undefined) | -4.1% (inactive) | –
53 | O=C(Nc1ccc(S(=O)(=O)Nc2ccccn2)cc1)c1ccccc1 | -9.1% (inactive) | –
54 | COc1ccccc1NC(=O)N1CCCC1C(=O)NCc1cccs1 (centres undefined) | -15.4% (inactive) | –
55 | Cn1cccc1/C=N/NC(=O)c1ccc(OC(F)(F)C(F)F)cc1 | 9.7% (active) | 56.1
56 | O=C(Nc1ccc(Cl)c(Cl)c1)c1ccccc1NC(=O)C1CC=CCC1C(=O)O (centres undefined) | -5.2% (inactive) | –
57 | O=c1nc2s/c(=C\c3ccco3)c(=O)n2nc1Cc1ccccc1 | 96.4% (active) | –
58 | CC1CSc2nnc(CCc3ccccc3)n21 (centres undefined) | -1.5% (inactive) | –
59 | COCc1c(C(=O)N/N=C(\C)c2ccncc2)nnn1-c1nonc1N | 1.9% (inactive) | –
